One assay concerns Klebsiella pneumoniae. The note with it: Concentration 32 ug.mL-1, ASSAY_TEST Inhibition of Bacterial Growth, detection method Absorption (OD600), MEDIA CAMHB, plate type 384well, NBS, CORNING #3640, time 18 hr.
For the next assay, the system named is Candida albicans. The note with it: 32 ug/mL.
Another assay deals with Cryptococcus neoformans. To be noted: Concentration 32 ug.mL-1, ASSAY_TEST Inhibition of Fungal Growth, detection method Resazurin, Absorption (OD600-OD570), plate type 384well, NBS, CORNING #3640.

The results in this text go back to ChEMBL document CHEMBL4513142, “CO-ADD screening of Indiana University - Purdue University Indianapolis (USA) compounds”.

Where “and” joins values, the source holds several entries; their conditions need not be identical. Identical values can stand only once. Potency and affinity values are given separately.

Usually Inhibition stands for the change of the read-out against control, counted positive when it falls.

As for `CCCNC(=O)C(Cc1ccccc1)NC(=O)c1ccc(F)cc1` (stereo not given), the values for the Inhibition in the assay on Klebsiella pneumoniae, with Candida albicans and with Cryptococcus neoformans were 15.24%, 2.91% and -7.35%, respectively.

As for `CCCNC(=O)C(Cc1ccccc1)NC(=O)Cc1ccccc1` (stereo not given), the Inhibition in the assay on Klebsiella pneumoniae is 14.33%; in the assay on Candida albicans, 5.66%; in the assay with Cryptococcus neoformans it was -5.77%.

For `O=C(N[C@@H](Cc1ccccc1)C(=O)O)C1CCCCC1`, the Inhibition in the assay with Klebsiella pneumoniae (32 ug/mL) was 1.14% and 5.62%; with Cryptococcus neoformans (32 ug/mL) it was -13.27% and -11.08%.

Consider `CC(C)C[C@H](NC(=O)c1cccnc1)C(N)=O`, for which the Inhibition was 3.3% and -1.43% with Klebsiella pneumoniae (32 ug/mL); -4.01% and -5.8% in the assay on Cryptococcus neoformans (32 ug/mL).

`NC(Cc1ccccc1I)C(=O)O.O=C(O)C(F)(F)F` (stereo not given): the Inhibition with Klebsiella pneumoniae (32 ug/mL) is 3.96% and 4.88%; with Candida albicans, 4.55% and 4.79%; in the assay with Cryptococcus neoformans (32 ug/mL) it was -7.57% and -7.31%.

As to `NC(=O)[C@@H]1CCCN1C(=O)c1ccccn1`, the Inhibition in the assay with Klebsiella pneumoniae (32 ug/mL) is 13.57% and 8.38%; with Candida albicans it was 8.62% and 7.92%; in the assay on Cryptococcus neoformans (32 ug/mL), -5.72% and -3.53%.

As to `[C-]#[N+]c1ccc(C(=O)NC(Cc2ccc(C(F)(F)F)cc2)C(=O)NCCC)cc1` (stereo not given), the Inhibition in the assay with Klebsiella pneumoniae was 13.54%; with Candida albicans, 5.79%; with Cryptococcus neoformans, -3.04%.

For `NC(Cc1ccccc1F)C(=O)O.O=C(O)C(F)(F)F` (stereo not given), the Inhibition with Klebsiella pneumoniae (32 ug/mL) was -4.61% and -3.52%; with Candida albicans it was 2.11% and 3.25%; in the assay on Cryptococcus neoformans (32 ug/mL), -7.08% and 0.99%.

As for `Cc1ccc(C(=O)NC(Cc2ccc(F)cc2)C(=O)O)cc1` (stereo not given), the Inhibition in the assay with Klebsiella pneumoniae (32 ug/mL) is -11.12% and 7.59%; in the assay on Cryptococcus neoformans (32 ug/mL), -14.35% and -11.02%.

Turning to `NC(Cc1cccc(F)c1)C(=O)O.O=C(O)C(F)(F)F` (stereo not given), the Inhibition is 0.53% and 0.81% with Klebsiella pneumoniae (32 ug/mL); 1.58% and 1.27% in the assay with Candida albicans; -7.68% and -3.4% with Cryptococcus neoformans (32 ug/mL).

As to `O=C(NC(Cc1ccc(Cl)nc1)C(=O)O)c1ccccc1` (stereo not given), the Inhibition in the assay with Klebsiella pneumoniae (32 ug/mL) was 9.49% and 7.67%; in the assay with Candida albicans, 3.67% and 3.1%; in the assay with Cryptococcus neoformans (32 ug/mL), -7.31% and -8.02%.

Take `NC(=O)[C@H](Cc1ccccc1)NC(=O)c1cccnc1`: the Inhibition is 15.19% and 20.47% in the assay with Klebsiella pneumoniae (32 ug/mL); 6.63% and 4.08% in the assay on Candida albicans; -3.63% and -8.29% with Cryptococcus neoformans (32 ug/mL).

As to `[C-]#[N+]c1ccc(C(=O)NC(Cc2ccc(F)cc2)C(=O)NCCC)cc1` (stereo not given), the figures for the Inhibition in the assay with Klebsiella pneumoniae, in the assay with Candida albicans and with Cryptococcus neoformans were 14.12%, 5.24% and -1.72%, respectively.

Consider `[C-]#[N+]c1ccc(C(=O)NC(CC=C)C(=O)NCCC)cc1` (stereo not given), for which the Inhibition was 4.31% in the assay on Klebsiella pneumoniae, 3.05% in the assay with Candida albicans and -8.98% in the assay on Cryptococcus neoformans.

As to `[C-]#[N+]c1ccc(C(=O)NC(CC#C)C(=O)NCCC)cc1` (stereo not given), the Inhibition with Klebsiella pneumoniae is 15.5%; in the assay on Candida albicans, 4.37%; in the assay on Cryptococcus neoformans it was -8.61%.

Take `NC(Cc1ccc(F)c(F)c1)C(=O)O.O=C(O)C(F)(F)F` (stereo not given): the Inhibition in the assay with Klebsiella pneumoniae (32 ug/mL) is 7.21% and 5.15%; in the assay on Candida albicans, 1.67% and -0.02%; in the assay with Cryptococcus neoformans (32 ug/mL), -13.22% and -14.09%.

Regarding `O=C(NC(CCCc1ccccc1)C(=O)O)c1cccc2ccccc12` (stereo not given), the Inhibition with Klebsiella pneumoniae (32 ug/mL) is 4.24% and 7.53%; with Candida albicans, 4.21% and 5.17%; in the assay with Cryptococcus neoformans (32 ug/mL) it was -11.3% and -10.65%.

In the case of `CC(C)[C@H](NC(=O)c1cccc(C(F)(F)F)c1)C(=O)O`, the Inhibition in the assay on Klebsiella pneumoniae (32 ug/mL) was -0.42% and 3.74%; in the assay on Candida albicans it was 7.7% and 10.5%; in the assay on Cryptococcus neoformans (32 ug/mL), -6.26% and -6.2%.

Consider `CCCNC(=O)C(Cc1ccccc1C)NC(=O)c1ccc(C(F)(F)F)cc1` (stereo not given), for which the Inhibition in the assay with Klebsiella pneumoniae was 12.54%; in the assay on Candida albicans it was 0.78%; in the assay on Cryptococcus neoformans it was -3.03%.

With `[C-]#[N+]c1ccc(C(=O)NC(Cc2ccccc2F)C(=O)NCCC)cc1` (stereo not given), the Inhibition with Klebsiella pneumoniae is 8.88%; in the assay with Candida albicans, 1.53%; in the assay with Cryptococcus neoformans it was -7.85%.

On to `CC(C)C[C@H](NC(=O)c1ccc(Cl)cc1Cl)C(N)=O`, for which the Inhibition in the assay with Klebsiella pneumoniae (32 ug/mL) was 14.05% and -7.39%; in the assay on Candida albicans, 4.49% and 5.39%; in the assay on Cryptococcus neoformans (32 ug/mL) it was -13.33% and -10.52%.

For the molecule `C[C@H](NC(=O)c1ccccc1Cl)C(=O)O`, the Inhibition with Klebsiella pneumoniae (32 ug/mL) is -1.23% and -3.38%; with Candida albicans, 4.87% and 8.5%; in the assay with Cryptococcus neoformans (32 ug/mL) it was -5.22% and -11.03%.

Take `NC(Cc1ccc(F)cc1)C(=O)O.O=C(O)C(F)(F)F` (stereo not given): the Inhibition with Klebsiella pneumoniae (32 ug/mL) is 1.77% and -4.38%; in the assay on Candida albicans, 1.28% and -0.06%; with Cryptococcus neoformans (32 ug/mL) it was 6.08% and -8.37%.

As for `Cc1ccc(C(=O)NC(Cc2cc(F)c(F)cc2F)C(=O)O)cc1` (stereo not given), the Inhibition in the assay with Klebsiella pneumoniae (32 ug/mL) is 7.96% and 13.51%; in the assay with Candida albicans, 4.99% and 4.52%; with Cryptococcus neoformans (32 ug/mL), -10.86% and -7.35%.

Consider `COc1cc(C(=O)N[C@@H](CC(C)C)C(=O)O)ccc1O`, for which the Inhibition was 1.29% and 3.72% in the assay on Klebsiella pneumoniae (32 ug/mL); 4.13% and 6.65% with Candida albicans; -7.3% and -10.82% with Cryptococcus neoformans (32 ug/mL).

Take `O=C(Cc1cccc(Br)c1)N[C@@H](Cc1ccccc1)C(=O)O`: the Inhibition with Klebsiella pneumoniae (32 ug/mL) was 7.39% and -2.64%; in the assay with Cryptococcus neoformans (32 ug/mL) it was -5.52% and -8.87%.

On to `[C-]#[N+]c1ccc(C(=O)NC(CC)C(=O)NCCC)cc1` (stereo not given), for which the values for the Inhibition with Klebsiella pneumoniae, in the assay on Candida albicans and with Cryptococcus neoformans were 12.56%, -0.99% and -4.7%, respectively.

Regarding `Cc1ccc(C(=O)NC(Cc2ccccc2C#N)C(=O)O)cc1` (stereo not given), the Inhibition in the assay on Klebsiella pneumoniae (32 ug/mL) was 10.82% and 9.51%; in the assay on Cryptococcus neoformans (32 ug/mL), -6.48% and -6.82%.

Turning to `CCCNC(=O)C(Cc1ccc(F)cc1)NC(=O)c1ccccc1` (stereo not given), the Inhibition was 12.41% in the assay on Klebsiella pneumoniae, 2.54% in the assay on Candida albicans and -4.63% in the assay on Cryptococcus neoformans.

On to `NC(=O)[C@H](Cc1ccccc1)NC(=O)c1c(F)c(F)c(F)c(F)c1F`, for which the Inhibition is 8.47% and 11.14% with Klebsiella pneumoniae (32 ug/mL); 3.95% and 8.52% with Candida albicans; -9.93% and -7.63% in the assay with Cryptococcus neoformans (32 ug/mL).
